Data as given in PubChem BioAssay AID1159506 (National Center for Advancing Translational Sciences (NCATS), 2015).
The full ranking holds about 59,000 sequences; the median of the read-out is about -0.00055, and the lowest 2% start at about -2. The entries come from a sample that favours the lowest values as a whole.

Assay: Identification of proteins required for the processing of the EWS-FLI1 nascent transcript;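 also: robust z of luciferase light less the median z of siRNAs with the same seed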
Conditions: TC32 Ewing sarcoma NR0B1-luc vs CMV-luc (EWS-FLI1 target promoter against control promoter), 48 h; screened at 20 nM (by protocol)
Method in brief: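 Parallel TC32-NR0B1-luc and TC32-CMV-luc reverse transfections with 20 nM siRNA in RPMI-1640/10% FBS, luciferase measured 48 h later. Seed-adjusted z-scores from normalized, z-score-MAD transformed data; AllStars negative and siGL4 controls on each plate.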

| Sequence | seed-corrected z-score |
| --- | --- |
| UUAGUUCCUGGGUAUCUGC against SNAP47 | 1.17 |
| UCGUGAUUACGUUAAGUGC against CCNH | 0.304 |
| UCGCGGAUCUCCUUUGUGG against HMGN2P18 | -0.51 |
| AUAGAUACUGGGAGGUUUG against UBE2J2 | 0.783 |
| UAACUUAGAAUUCCAUUUU against DMRTA2 | 0.067 |
| UAAGUUUUGAGGAUAGGUG against ZNF117 | 0.415 |
| UUUAGAGCGAGUGGUUAGC against PPHLN1 | 0.884 |
| UUCCCUCUUUGGGUCUUCC against SNX11 | 0.0123 |
| AAAGUUUUCCCUUAUGAUG against MYADML2 | 0.381 |
| UCUCUAAAAGGUGUCUUGC against SH3RF2 | 0.606 |
| UGGUAUUCAAAAUAGUCGC against TLK1 | -0.673 |
| AAUGGUAUCAUUCACCUUG against RPS4X | 1.54 |
| AGCGUAGUCAGUGUAGACC against DNAH2 | 0.323 |
| UGUUGAGUAGGUCCGUUCC against EPHA7 | 0.58 |
| AAAGUGUCUAGCCCUAUGG against MESP1 | 0.768 |
| UUGAGUGCAAAGGCUUGUC against SLC25A12 | 1.4 |
| UAAGUCGAACCUUAUCUCC against AIM2 | -0.16 |
| UUCUUUUAUUGCCUCGGGU against KISS1 | 0.198 |
| UACAGGUAGACCUCGUGGG against UPK3A | 0.24 |
| UUCUGCUUCCGGUAAAUGC against SH3TC1 | -0.467 |
| UAAUGUACAUCUCUCGUCC against CNGA1 | -2.2 |
| UAAACAGUGAUUGCACCAC against ZNF497 | -1.22 |

| Sequence | seed-corrected z-score |
| --- | --- |
| AUACCUUUCAGGAUGAGGG against TMEM178A | -0.305 |
| UACUGAACUCCAUCUGACU against C1orf198 | 1.54 |
| UUGCUUAACUACUCUGUGC against C9orf106 | -11.2 |
| UUCGACCCAAGGUUUGUGC against DBF4 | 0.865 |
| AAACCUGCUAUAUCACUCC against ATAD1 | 0.174 |
| CAGAUUCUGACGCUUUGUG against LIMD1-AS1 | -1.25 |
| UGCUUGUCUAAGCCUUUGG against RPS12P9 | -2.08 |
| UAUUGACCACAAUCGAGGC against PIGX | 1.23 |
| UCAGGGCAUAGAUAAGUGG against OR10W1 | -2.86 |
| AAAGUGGACACCAUAGACC against HGD | 0.0682 |
| AUCGUCAUAUCUACCAUUG against USP34 | -1.15 |
| UGUUCAGUUGCUAAAAUGG against KLRC1 | 0.773 |
| UGAGCUCUGAGAAUUGAGG against POM121 | 0.483 |
| UCGAUGGUAAGGUAAGAGC against DNMT3B | -2.25 |
| ACCUUGACCACACUUAUUU against VSTM2L | -1.03 |
| UCAUGGUCCGAAGCUGGUG against LHX2 | -2.03 |
| UGAUCUUGAACUGCACCAC against SUMO3 | -0.708 |
| UGGUUUUGUACACCUGCUG against TNP2 | -0.158 |
| UGAGUUUGAACCCAAAAGU against IGFL4 | 1.44 |
| UGACGGCUGGUCGUGAUCU against SPDYE2 | 0.00759 |
| UGCUCGAAAACAACCUUCU against TPI1 | 0.853 |
| UGAUGUCUACAAUAUCACC against RPL21 | -2.69 |

| Sequence | seed-corrected z-score |
| --- | --- |
| AUCGCUCCCAUAGUUCACC against KRT20 | -0.0454 |
| UUCGUGUUUUGAAUCUUGG against B4GALT2 | 1.23 |
| UGACUCAAAACUACCAUCC against CCNA2 | -0.751 |
| UUGAGUAAGAACUUUAUCC against SMAD1 | -2.45 |
| UAAGGGUCAAUGCAGUAGU against ZAR1L | -0.414 |
| UAGGUCAGAAGCAACCUGC against C10orf111 | 2.42 |
| UAUGCUUUUAGACGAUUGG against ASB14 | -0.444 |
| UCAUCAUCAAUCACGGACG against BAP1 | -2.03 |
| AGCCUUAGACGUGCAGUUG against RPL36AP31 | -2.33 |
| AUUGGUAGAACAAAGUUCC against PRELID3A | 0.478 |
| AGAUUGGUCAAAGCCUUUC against ZNF319 | -2.3 |
| UUAAUUCUAUUCGAUCAUC against MNS1 | 0.033 |
| UAUUAUUGAUGCGACAUCC against CNGB3 | 0.631 |
| UUAGUGAUAUUCUUGACAG against PSMD5 | 0.816 |
| UAGAGGACCUUCAUGUUGU against THY1 | 0.624 |
| UCUUAUGUUGGUGUUGUUC against SMOC1 | 0.0653 |
| AAAUAUCCCAUAAUCAGUG against LYZ | -0.541 |
| AAUGUUUCCCACAUGGAUG against SMARCB1 | -1.85 |
| UCACGGUCAUCAUCUAGGG against FOPNL | -2.56 |
| AUAGGCAAGAGUGACAAGC against CNGB3 | 0.169 |
| UUCCGGUACAAGAUAUUCC against QRSL1 | 0.059 |
| UUUACGACGCAUCUCAGCC against ARCN1 | -2.64 |
